Assay outcomes deposited in PubChem BioAssay by National Center for Advancing Translational Sciences (NCATS).
Compounds with a hit are over-represented: about 21% of the library has one in this group of screens.
NS1 function inh – qHTS Assay for Inhibitors of Influenza NS1 Protein Function. Potency, µM (doses to about 46.1 µM). 0.4% of 270,000 active. AID 2326, 2010; calls by dose curve; further: actives are rising curves; nearly all actives have a fitted effect of over 50% in size
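Read-out: OD600 growth recovery of NS1-expressing budding yeast. Cells grown overnight at 30C in -URA glucose medium, washed, resuspended and diluted 1:100 in 2% galactose assay medium, pH 6.0. Same strain lacking NS1 served as positive control.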
Pf growth 48h – Primary qHTS for delayed death inhibitors of the malarial parasite plastid, 48 hour incubation. 5.9% of 310,000 active. P. falciparum luciferase growth in erythrocytes, 48 h. Potency, µM (top dose mostly 28.7 µM), usual class: inhibitors. AID 504832, 2011
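Compounds are pin-transferred into medium, infected erythrocytes (2% hematocrit, 0.1% parasitemia final) are added, and plates sit one parasite generation at 37 C in 5% CO2. Detection reagent is then added and luminescence measured.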
Pf growth 96h – Primary qHTS for delayed death inhibitors of the malarial parasite plastid, 96 hour incubation | P. falciparum luciferase reporter growth, 96 h | Potency, µM (highest dose often 28.7 µM), usual class: inhibitors | 6.9% of 320,000 active
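Luminescence readout: decreased luciferase signal marks inhibited growth of reporter-expressing P. falciparum in infected red cells (2% hematocrit, 0.05% parasitemia final), exposed to compound two generations (96 h, 37 C, 5% CO2).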
SARS PLP yeast – qHTS of Yeast-based Assay for SARS-CoV PLP | AID 485353, 2010 | S. cerevisiae expressing SARS-CoV PLpro, growth rescue | Potency, µM (titrated, usually from 32.9 µM), usual class: activators | 0.19% of 330,000 active; calls by dose curve; further: nearly all actives have a fitted effect of over 55% in size
Shiga toxin inh – A qHTS for Small Molecule Inhibitors of Shiga Toxin | Vero cells, Shiga toxin protein synthesis inhibition reporter | inhibition, % at 38.7 µM | 9.2% of 290,000 active; in the data active means inhibition mostly above about 28%, no sharp cut-off; inactive means mostly below about 43%
Cycloheximide cs – Cycloheximide Counterscreen for Small Molecule Inhibitors of Shiga Toxin. cell reporter, cycloheximide protein synthesis inhibition counterscreen. max response, %. 12% of 300,000 active. AID 2314, 2010; in the data active means max response mostly above about 13%, no sharp cut-off; inactive means mostly below about 14%; further: read at 38.3 µM for the half of the compounds with a filed dose
A number is an active result; [ ] = remark or other dose. Unless noted, the call rests on the fitted dose curve; in most records, active means well fitted inhibition curve with a large enough effect; inconclusive means small, poorly fitted or top-dose-only effect, or another doubt; inactive means no such curve, though single readings can be large or run the other way.

Results for COc1ccc(OC)c(NC(=O)CSC2=C(C#N)C(c3ccco3)C3=C(CCCC3=O)N2)c1 (stereo not drawn) ?
NS1 function inh: inactive; Pf growth 48h: 9.28µM; Pf growth 96h: inactive; SARS PLP yeast: inactive; Shiga toxin inh: inactive; Cycloheximide cs: inactive

What do the screens show for `Cc1ccnc2c1ccc1cccnc12`?
Pf growth 48h: 1.17µM; Pf growth 96h: 0.828µM; SARS PLP yeast: inactive

What do the screens show for `CCN1CCN(C2=C(NS(=O)(=O)c3ccc(Br)cc3)C(=O)c3ccccc3C2=O)CC1`?
NS1 function inh: inactive; Pf growth 48h: 2.6µM; Pf growth 96h: inconclusive; SARS PLP yeast: inactive; Shiga toxin inh: inactive; Cycloheximide cs: inactive

What do the screens show for `COc1ccc(-c2nnc(SCc3c(C)noc3C)o2)cc1`?
Pf growth 48h: inactive; Pf growth 96h: inactive; SARS PLP yeast: inactive; Shiga toxin inh: 68; Cycloheximide cs: 27

How did O=C(N/N=C/C=C/c1ccccc1)c1cccnc1 do in these assays?
NS1 function inh: inactive; Pf growth 48h: inactive; Pf growth 96h: inactive; SARS PLP yeast: inactive; Shiga toxin inh: 30; Cycloheximide cs: inactive

What do the screens show for `O=C(NCCCc1ccc(F)cc1)C1CCC(=O)N(CC2CCCCC2)C1` (stereo not drawn)?
NS1 function inh: inactive; Pf growth 48h: inactive; Pf growth 96h: inactive; SARS PLP yeast: inactive; Shiga toxin inh: inactive; Cycloheximide cs: inactive

What do the screens show for `CCOC(=O)CN1N=C(c2ccc(Cl)cc2)CCC1=O`?
NS1 function inh: inactive; Pf growth 48h: inactive; Pf growth 96h: 13µM; SARS PLP yeast: inactive; Shiga toxin inh: inactive; Cycloheximide cs: inactive

Results for S=C(Nc1ccc(Br)cc1)NC1CCCCC1 ?
NS1 function inh: inactive; Pf growth 48h: inactive; Pf growth 96h: inactive; SARS PLP yeast: inactive; Shiga toxin inh: 67.2; Cycloheximide cs: 51.5

Results for Cc1cc2c(c(=O)n1Cc1ccccc1)C1O[C@](c3ccsc3)(Cc3cc(C#N)ccc31)O2 ?
NS1 function inh: inactive; Pf growth 48h: 1.69µM; Pf growth 96h: inactive[5.75 µM]; SARS PLP yeast: inactive[6.58 µM]; Shiga toxin inh: inactive; Cycloheximide cs: inactive

What do the screens show for `CC(C)c1ccc(Nc2nnns2)cc1`?
NS1 function inh: inactive; Pf growth 48h: inactive; Pf growth 96h: inactive; SARS PLP yeast: inactive; Shiga toxin inh: inactive; Cycloheximide cs: inactive

How did COc1ccccc1C(=O)O/N=C(\c1ccccc1)c1ccncc1 do in these assays?
Pf growth 48h: inactive; Pf growth 96h: inconclusive; SARS PLP yeast: inactive; Shiga toxin inh: inactive; Cycloheximide cs: inactive

What do the screens show for `Cn1c(NCCO)nc2c1c(=O)n(Cc1ccc(F)cc1)c(=O)n2C`?
NS1 function inh: inactive; Pf growth 96h: inactive; SARS PLP yeast: inactive; Shiga toxin inh: inactive; Cycloheximide cs: inactive

What do the screens show for `Cc1nn(-c2ccccc2)c(Cl)c1/C=N/NC(=O)c1cccnc1`?
NS1 function inh: inactive; Pf growth 48h: inactive; Pf growth 96h: inconclusive; SARS PLP yeast: inactive; Shiga toxin inh: inactive; Cycloheximide cs: 33

What do the screens show for `CCOCC(=O)Nc1c(C(=O)Nc2ccc3c(c2)OCCO3)oc2ccccc12`?
Pf growth 48h: inactive; Pf growth 96h: inactive; SARS PLP yeast: inactive; Shiga toxin inh: 126; Cycloheximide cs: 37

What do the screens show for `C=CCOC(=O)C1=C(C)NC(=S)NC1c1cccs1` (stereo not drawn)?
NS1 function inh: inactive; Pf growth 48h: inactive; Pf growth 96h: inconclusive; SARS PLP yeast: inactive; Shiga toxin inh: inactive; Cycloheximide cs: inactive

How did Cc1cccc(/C(N)=N/OC(=O)CCCN2C(=O)c3ccccc3C2=O)c1 do in these assays?
NS1 function inh: inactive; Pf growth 48h: inactive; Pf growth 96h: inactive; SARS PLP yeast: inactive; Shiga toxin inh: inactive; Cycloheximide cs: inactive

How did COc1ccc(-n2nc(N)c(C(N)=O)n2)cc1 do in these assays?
Pf growth 48h: inactive; Pf growth 96h: inactive; SARS PLP yeast: inactive; Shiga toxin inh: inactive; Cycloheximide cs: 33.0

How did Cc1cc2occ(CC(=O)N(C)CC(=O)Nc3c(C)cccc3C)c2cc1C do in these assays?
Pf growth 48h: inconclusive; Pf growth 96h: inactive; SARS PLP yeast: inactive

How did COC(=O)/C(=C\Nc1ccc(Cl)cc1Cl)NC(=O)c1ccccc1 do in these assays?
NS1 function inh: inactive; Pf growth 48h: inactive; Pf growth 96h: inactive; Shiga toxin inh: inactive; Cycloheximide cs: inactive

What do the screens show for `COc1cccc(C(=O)Nc2ccc(S(=O)(=O)N3CCCCC3)cc2)c1OC`?
NS1 function inh: inactive; Pf growth 48h: 12µM; Pf growth 96h: 5.2µM; SARS PLP yeast: inactive; Shiga toxin inh: inactive; Cycloheximide cs: inactive

How did COCC(=O)N(Cc1cc2cc(C)ccc2[nH]c1=O)c1ccc(C)c(C)c1 do in these assays?
NS1 function inh: inactive; Pf growth 48h: inactive; Pf growth 96h: 10µM; SARS PLP yeast: inactive; Cycloheximide cs: inactive

What do the screens show for `O=C(Nc1ccccc1C(=O)NC(Cc1ccccc1)C(=O)NC1CCCCCC1)c1ccccc1` (stereo not drawn)?
NS1 function inh: inactive; Pf growth 48h: inconclusive; Pf growth 96h: inconclusive; SARS PLP yeast: inactive; Shiga toxin inh: inactive; Cycloheximide cs: inactive

How did COc1cc(C(=O)NCc2ccc(S(N)(=O)=O)cc2)ccc1OCC(=O)N1CCOCC1 do in these assays?
Pf growth 48h: inactive; Pf growth 96h: inactive; SARS PLP yeast: inactive

What do the screens show for `COc1cccc(NC(=S)/C(=C(\[O-])c2ccc(C)c([N+](=O)[O-])c2)[n+]2ccccc2)c1`?
NS1 function inh: inactive; Pf growth 48h: inactive; SARS PLP yeast: inactive; Shiga toxin inh: 51; Cycloheximide cs: 39

What do the screens show for `COc1ccc(/C=C(/NC(=O)c2ccccc2Cl)C(=O)O)cc1`?
NS1 function inh: inactive; Pf growth 48h: inactive; Pf growth 96h: inactive; SARS PLP yeast: inactive; Shiga toxin inh: inactive; Cycloheximide cs: inactive

Results for CC(=O)Nc1ccc(NC(=O)c2ccccc2F)cc1 ?
NS1 function inh: inactive; Pf growth 48h: inactive; Pf growth 96h: inactive; SARS PLP yeast: inactive; Shiga toxin inh: 58; Cycloheximide cs: 20

How did CC(=O)c1ccc(OCC(=O)N2CCN(S(=O)(=O)c3ccc(Br)s3)CC2)cc1 do in these assays?
Pf growth 48h: inconclusive; Pf growth 96h: inconclusive; SARS PLP yeast: inactive

How did S=C(NC1CCCCC1)N1CCOCCOCCN(C(=S)NC2CCCCC2)CCOCC1 do in these assays?
NS1 function inh: inactive; Pf growth 48h: 12µM; Pf growth 96h: 4.7µM; SARS PLP yeast: inactive; Shiga toxin inh: inactive; Cycloheximide cs: inactive

How did CCC(C)(C)NC(=O)C(c1ccc(C)cc1)N(CCN1CCOCC1)C(=O)CNC(=O)c1cccs1 (stereo not drawn) do in these assays?
NS1 function inh: inactive; Pf growth 48h: inactive; Pf growth 96h: inactive; SARS PLP yeast: inactive; Shiga toxin inh: inactive; Cycloheximide cs: inactive

How did O=C(O)CC(NC(=O)C(c1ccccc1)c1ccccc1)c1cccc([N+](=O)[O-])c1 (stereo not drawn) do in these assays?
NS1 function inh: inactive; Pf growth 48h: inconclusive; Pf growth 96h: inactive; SARS PLP yeast: inactive; Shiga toxin inh: inactive; Cycloheximide cs: inactive
